PubChem BioAssay (NCI)
The panel holds about 79,000 compounds, 15% with a hit somewhere; the sample as a whole holds those more often. Activity calls are given as the source filed them. No stated cut-off is given here; in the data, active means growth inhibition above about 70%; inactive means the rest.

Assay: NCI Yeast Anticancer Drug Screen. Data for the rad14 strain (AID 159);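 further: 0% = growth of vehicle-treated control cultures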
Details: S. cerevisiae rad14 strain growth inhibition, active compounds read high
Method: Growth inhibition of yeast strains with defined genetic alterations is measured as a screen for potential anti-cancer activity. Selected strains with alterations in DNA damage repair or cell cycle control were exposed to compounds and growth inhibition was measured relative to vehicle treated controls. The strain used in this assay is rad14

Measured: growth inhibition

O=C(C[n+]1ccc2ccccc2c1)c1ccc2ccccc2c1
inactive: at 1.2 µM -45% | at 3.7 µM -44% | at 11.0 µM -36% | at 33.0 µM 11%
active: at 100.0 µM 97%

COc1cccc2c1C(=O)c1c(O)c3c(c(O)c1C2=O)CC(O)(C(O)CO)CC3OC1CC(N2CCOCC2)C(O)C(C)O1 (stereo not given)
active: at 1.2 µM 95% | at 3.7 µM 96% | at 11.0 µM 96% | at 33.0 µM 97% | at 100.0 µM 97%

COC(=O)CC1CCc2c(ccc3ccccc23)C1(C)C(=O)OC (stereo not given)
inactive: at 1.2 µM -2% | at 3.7 µM 1% | at 11.0 µM 2% | at 33.0 µM -5% | at 100.0 µM 10%

CCOc1ccc(NC(=O)C2=C(C)NC(C)=C(C(=O)Nc3ccc(OCC)cc3)C2c2cccc([N+](=O)[O-])c2)cc1
active: at 100.0 µM 86%
inactive: at 1.2 µM -2% | at 3.7 µM -2% | at 11.0 µM -1% | at 33.0 µM 9%

Clc1ccc(NCNC2Nc3ccccc3N2)cc1Cl
inactive: at 1.2 µM 0% | at 3.7 µM 3% | at 11.0 µM 13%
active: at 33.0 µM 96% | at 100.0 µM 99%

O=c1c2ccccc2nc(-c2ccccc2)n1O
inactive: at 1.2 µM 51% | at 3.7 µM 59%
active: at 11.0 µM 97% | at 33.0 µM 99% | at 100.0 µM 98%

O=C1c2ccccc2C(=O)N1CCCC(=O)n1cc(F)c(=O)[nH]c1=O
inactive: at 1.2 µM -33% | at 3.7 µM -40% | at 11.0 µM -26% | at 33.0 µM -7% | at 100.0 µM 40%

COC(C(O)CO)C(O)C(O)C(=O)NNc1ccccc1 (stereo not given)
inactive: at 1.2 µM 6% | at 3.7 µM 9% | at 11.0 µM 19% | at 33.0 µM 21%
active: at 100.0 µM 84%
